Only a selection was taken, and hits are over-represented in it overall.
nsP2pro primary: CHIKV nsP2 protease inhibition, primary qHTS; Q8JUX6; FRET peptide cleavage, nsP2pro, fluorescence 1 h; Potency, µM (titrated, usually from 24.9 µM), for the others: at the highest dose activity change, negative = inhibition, actives largely listed as inhibitors; hit rate 1.1% among 31,000; AID 1964107; also: nearly all actives have a fitted effect of over 60% in size
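Purified recombinant nsP2pro (150 nM final) in 10 mM Tris-HCl pH 8.0 with 0.01% Tween 20 was preincubated 15 min at room temperature with compound (7 concentrations, up to 25 uM). FRET peptide 2 substrate (2.5 uM final) was then added; fluorescence was read after 1 h.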
CHIKV nsP2 cell: inhibits CHIKV nsP2 protease in cells; shares compounds with nsP2pro primary; cell-based CHIKV nsP2 protease reporter assay; Potency, µM (top dose mostly 51.1 µM), inactives show at the highest dose activity change, negative = inhibition, hits mostly inhibitors; hit rate 10% among 450; also: nearly all actives have a fitted effect of over 70% in size
NSP2 full ctr: inhibits full-length CHIKV NSP2 enzyme. Full-length CHIKV NSP2 protease enzymatic counterscreen. AID 1964101. Potency, µM (top dose mostly 50.7 µM), without a hit: top-dose activity change, negative = inhibition, hits mostly inhibitors. shares compounds with nsP2pro primary. hit rate 39% among 410; also: nearly all actives have a fitted effect of over 65% in size
Furin counterscr: inhibits human furin in a CHIKV nsP2 protease selectivity counterscreen | shares compounds with nsP2pro primary | Recombinant human furin enzymatic counterscreen, fluorogenic substrate | Potency, µM (highest dose often 50.6 µM), inactives show at the highest dose activity change, negative = inhibition, usual class: inhibitors | hit rate 6% among 410 | AID 1964102
Target sequence (P09958 whole entry, looked up): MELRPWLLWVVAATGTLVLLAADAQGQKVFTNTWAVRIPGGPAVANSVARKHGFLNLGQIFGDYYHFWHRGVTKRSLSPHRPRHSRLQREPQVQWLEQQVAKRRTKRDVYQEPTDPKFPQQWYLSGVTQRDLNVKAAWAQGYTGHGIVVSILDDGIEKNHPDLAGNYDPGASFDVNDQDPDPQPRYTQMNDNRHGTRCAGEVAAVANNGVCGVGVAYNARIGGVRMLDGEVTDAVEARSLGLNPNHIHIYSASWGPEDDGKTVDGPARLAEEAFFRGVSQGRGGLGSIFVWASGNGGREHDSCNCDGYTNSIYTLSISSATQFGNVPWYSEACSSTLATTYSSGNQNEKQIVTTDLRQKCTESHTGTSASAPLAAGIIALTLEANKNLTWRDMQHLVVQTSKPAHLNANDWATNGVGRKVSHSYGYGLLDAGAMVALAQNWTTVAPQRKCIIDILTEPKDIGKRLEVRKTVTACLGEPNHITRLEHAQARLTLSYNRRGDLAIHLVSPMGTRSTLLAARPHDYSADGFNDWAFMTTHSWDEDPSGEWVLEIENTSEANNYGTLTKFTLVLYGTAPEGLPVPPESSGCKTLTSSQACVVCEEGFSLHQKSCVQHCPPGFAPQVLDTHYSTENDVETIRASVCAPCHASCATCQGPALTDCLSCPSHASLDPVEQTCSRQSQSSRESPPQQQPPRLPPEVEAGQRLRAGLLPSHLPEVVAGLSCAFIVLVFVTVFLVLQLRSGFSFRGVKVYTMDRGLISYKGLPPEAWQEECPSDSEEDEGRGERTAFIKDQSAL
NS23 peptide cs: nsP2pro inhibition on native NS2/3 peptide substrate; AID 1964103; Potency, µM (doses to about 51 µM), for the others: top-dose activity change, negative = inhibition, actives largely listed as inhibitors; shares compounds with nsP2pro primary; Purified CHIKV nsP2 protease, endogenous NS2/3 peptide cleavage; hit rate 34% among 410; also: nearly all actives have a fitted effect of over 55% in size
Papain cs: papain protease inhibition, counterscreen for nsP2pro inhibitors; shares compounds with nsP2pro primary; purified papain protease activity, enzymatic inhibition; Potency, µM (doses to about 51 µM), for the others: at the top dose activity change, negative = inhibition, actives largely listed as inhibitors; hit rate 5% among 410; AID 1964104
nsP2pro confirm: CHIKV nsP2 protease inhibition, confirmatory qHTS; shares compounds with nsP2pro primary; Potency, µM (highest dose often 25.5 µM), for the others: at the highest dose activity change, negative = inhibition, most hits filed as inhibitors; CHIKV nsP2 protease enzymatic activity, qHTS; hit rate 43% among 410; also: nearly all actives have a fitted effect of over 75% in size
HCV NS3 4A cs: selectivity counter-screen for CHIKV nsP2 protease inhibitors: HCV NS3/4A | shares compounds with nsP2pro primary | HCV NS3/4A protease biochemical counterscreen | Potency, µM (titrated, usually from 50.9 µM), usual class: inhibitors | hit rate 20% among 410 | AID 1964106; also: nearly all actives have a fitted effect of over 55% in size
Numbers without * were called inactive; i = inactive; ? = inconclusive; ! = not active in a repeat; [ ] = dose if it differs, or a comment. Calls follow the shape of the full dose curve. % is scaled to controls: 0 for no effect and ±100 for the full control effect; potency is read from the fitted curve at half-maximal effect.

SMILES | nsP2pro primary | others
O=C(Nc1ccc(Cl)c(-c2nc3cc(Cl)ccc3o2)c1)c1cc([N+](=O)[O-])ccc1N1CCOCC1 | -12%
NC(CO)C(=O)NNCc1ccc(O)c(O)c1O (stereo not drawn) | 1.8µM* | CHIKV nsP2 cell=-9%;NSP2 full ctr=6.5µM*;Furin counterscr=-9%;NS23 peptide cs=4.1µM*;Papain cs=-1%;nsP2pro confirm=1.3µM*;HCV NS3 4A cs=?
Cc1cnc(-c2ccccc2C(C)C)nc1NCc1ccc(-c2cccc(S(N)(=O)=O)c2)cc1 | i
Cc1nn(CCC#N)c(C)c1[C@@H]1C=C[C@@H](NCc2ccc(C(C)C)cc2)C1 | ? | CHIKV nsP2 cell=137%;NSP2 full ctr=6µM*;Furin counterscr=-12%;NS23 peptide cs=17µM*;Papain cs=-8%;nsP2pro confirm=12µM*;HCV NS3 4A cs=4.2µM*
Cc1nc(-c2ccccc2Br)cc([C@H]2CN3CC[C@H]2C[C@@H]3CNC(=O)NC2CCCCC2)n1 | 5µM* | CHIKV nsP2 cell=-3%;NSP2 full ctr=?;Furin counterscr=?;NS23 peptide cs=16µM*;Papain cs=0%;nsP2pro confirm=8µM*;HCV NS3 4A cs=13µM*
O=C(c1ccccc1)c1ccc2nc(NC(=O)c3csc(C4CCN(c5ncnc6ccsc56)CC4)n3)[nH]c2c1 | 3%
CCOc1ccc(/C=C(\C#N)C(=O)Nc2sc3c(c2C(=O)OC)C(C(=O)OC)CC3)cc1OC (stereo not drawn) | 0.85µM* | CHIKV nsP2 cell=-1%;NSP2 full ctr=?;Furin counterscr=2%;NS23 peptide cs=5.8µM*;Papain cs=-4%;nsP2pro confirm=4µM*;HCV NS3 4A cs=i
Cc1ccc(OCCn2c(CCNC(=O)c3cccc(Br)c3)nc3ccccc32)cc1 | -6%
Oc1ccc(CNc2ccccc2F)c2cccnc12 | 3.1µM* | CHIKV nsP2 cell=52%;NSP2 full ctr=15µM*;Furin counterscr=-16%;NS23 peptide cs=11µM*;Papain cs=-22%;nsP2pro confirm=1.9µM*;HCV NS3 4A cs=i
Cc1cccc(NC(=O)CSc2cc(C)c3ccccc3n2)c1 | -16%
Cn1ncc(N2CCC(CNC(=O)c3cccc4ccnn34)C2)cc1=O (stereo not drawn) | i
CCC(=O)N1CCC(n2nccc2NC(=O)Nc2ccccc2Cl)CC1 | 1%
N#Cc1ccc(CN2CCC(N3CCCOC3=O)CC2)cc1 | 1%
CC(C)N(C[C@H]1O[C@@H](n2cnc3c(N)ncnc32)[C@H](O)[C@@H]1O)C1CC(CCc2nc3ccc(C(C)(C)C)cc3[nH]2)C1 (stereo partly drawn) | 175%
COc1ccccc1NC(=O)c1c(NCc2ccc(OC)c(OC)c2OC)sc2c1CCC2 | -23%
Nc1nc2c(s1)C(c1ccccc1Cl)CC(=O)N2 (stereo not drawn) | 10µM*! | CHIKV nsP2 cell=-40%;NSP2 full ctr=1.6µM*;Furin counterscr=-5%;NS23 peptide cs=3.7µM*;Papain cs=9%;nsP2pro confirm=4µM*;HCV NS3 4A cs=i
COc1cccc(CN2CCC(n3cc[nH]c3=O)CC2)c1 | -5%[39.2 µM]
Cc1cncc(CN2CCC(=C3c4ccc(Cl)cc4CCc4cccnc43)CC2)c1 | 21%
COc1cccc(CC(=O)Nc2nc(-c3ccc4c(c3)CCN4C(=O)c3ccccc3C)c(C)s2)c1 | -7%
C[C@]12CC[C@H]3[C@@H]([C@H](O)CC4=CC(=O)CC[C@@]43C)[C@@H]1CC[C@@H]2O | 3%
COc1ccc(CN2CCCC3(C2)CN(C)C(=O)O3)cc1C(=O)O (stereo not drawn) | -5%
CCOC(=O)c1ccc(NC2CCCCC2)c(N)c1 | -2%
Cc1cccc(-c2noc([C@@H]3Cc4nc[nH]c4CN3C(=O)c3ccc(-c4ccccc4)cc3)n2)c1 | i
Cc1cc2c(cc1CC(=O)c1sccc1S(=O)(=O)Nc1onc(C)c1Cl)OCO2 | -19%
COc1ccc(C(=O)N(Cc2ccccc2)Cc2ccccc2)c(O)c1 | -2%
SMILES | nsP2pro primary | others
COc1ccc(C(=O)n2nc(-c3ccc(Cl)cc3)nc2NCc2ccco2)cc1 | -14%
COc1ccc(CN(Cc2ccco2)C(=O)COc2ccccc2Cl)cc1 | -16%
CN1C(=O)CC(C(=O)O)C12CCN(Cc1cccc(Cn3cccn3)c1)CC2 (stereo not drawn) | -1%
CC(C)Sc1ncc(Cl)c(C(=O)Nc2ccc(S(=O)(=O)N(C)c3ccccc3)cc2)n1 | -17%
CCN1CCN(C2(C(=O)NCCc3ccccc3)Cc3ccccc3C2)CC1 | -8%
CCOC(=O)[C@H]1O[C@@H]1C(=O)N[C@@H](CC(C)C)C(=O)NCCC(C)C | 8.8µM* | CHIKV nsP2 cell=-9%;NSP2 full ctr=16µM*;Furin counterscr=-9%;NS23 peptide cs=?;Papain cs=1.2µM*;nsP2pro confirm=8µM*;HCV NS3 4A cs=i
O=C(Cc1nnc(-c2cc3ccccc3[nH]2)s1)Nc1cc(C(F)(F)F)ccc1Cl | -5%
O=C(NCc1nnc(-c2cc3ccccc3[nH]2)o1)c1ccccc1 | i
c1ccc(N2CCC(Cn3ccnc3-c3cc4n(n3)CCCNC4)C2)cc1 (stereo not drawn) | i
CC(C)NC[C@H]1O[C@@H](CO)[C@@H](O)[C@H]1N1CCN(C)CC1 | -10%[39.2 µM]
CCN1CCC(N(Cc2ccc3c(c2)OCO3)C(=O)Nc2ccccc2OC)CC1 | -7%
Cc1ccc(C(=O)N2C[C@@H](CN3CCOCC3)[C@@H](CO)C2)cc1O | 2%
O=[S+]1([O-])NC2(CCCN(Cc3ccsc3)C2)CNc2ccccc21 (stereo not drawn) | i
CCOc1ccc(NC(=O)Nc2ccc(-c3nc4ccccc4[nH]3)cc2)cc1 | i
CC1=NOC2(CCN(Cc3ccc(Cl)cc3)CC2)C1 | i
C=CCC/C=C/C#CCCCCCCCC[C@H]1C(=O)O[C@H](C)[C@@H]1O | ? | CHIKV nsP2 cell=?;NSP2 full ctr=?;Furin counterscr=-9%[33.5 µM];NS23 peptide cs=-8%[33.5 µM];Papain cs=?;nsP2pro confirm=?;HCV NS3 4A cs=i
O=C(Nc1cccc(C(F)(F)F)c1)c1cc2nc(-c3ccco3)cc(C(F)(F)Cl)n2n1 | -2%
O=C(O)C[C@@H]1CCN(C(=O)c2ccco2)C[C@@H]1CCN1CCOCC1 | -8%[39.2 µM]
